# Data published in PubChem BioAssay.
# Calls of active or inactive are those of the source. The rule behind the calls is not given here.
# Target: Pantothenate synthetase (Mycobacterium tuberculosis (strain ATCC 25618 / H37Rv)) (UniProt P9WIL5)
# Assay: Recombinant Mtb pantothenate synthetase (PanC) inhibitors, coupled enzyme, confirmatory (AID 375);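 note: 0% = full reaction with vehicle and 100% = no enzyme background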
# Conditions: coupled enzyme assay; at 10 µM, hits give high values
# Chain of Pantothenate synthetase (Mycobacterium tuberculosis (strain ATCC 25618 / H37Rv)) (P9WIL5 whole entry, looked up): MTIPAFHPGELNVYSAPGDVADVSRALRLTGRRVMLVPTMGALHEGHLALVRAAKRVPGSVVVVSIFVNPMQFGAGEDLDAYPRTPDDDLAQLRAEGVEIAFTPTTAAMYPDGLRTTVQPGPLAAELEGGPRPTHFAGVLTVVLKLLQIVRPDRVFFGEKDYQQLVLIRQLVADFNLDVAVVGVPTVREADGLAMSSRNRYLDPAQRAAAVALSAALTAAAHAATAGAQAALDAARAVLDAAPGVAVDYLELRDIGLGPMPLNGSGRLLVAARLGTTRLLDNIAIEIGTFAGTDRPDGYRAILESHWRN
row,Structure (SMILES),inhibition
1,O=C(CSc1nnc(-c2ccc(Br)cc2)n1C1CCCCC1)N1CCCC1,2% (inactive)
2,O=C(Cn1c(=O)n(CC2CCCO2)c(=O)c2ccccc21)c1ccccc1 (stereo not given),0% (inactive)
3,CCn1nc(C(=O)OCC(=O)c2cc(C)n(Cc3cccs3)c2C)c2ccccc2c1=O,1% (inactive)
4,O=C(NCC(c1cccnc1)N1CCN(c2ccc(F)cc2)CC1)c1ccc(F)cc1 (stereo not given),4% (inactive)
5,O=C(NCc1cccnc1)c1cn(CCc2ccccc2)nn1,0% (inactive)
6,COc1ccc(NC(=O)CS(=O)CC(=O)Nc2cc(Cl)ccc2OC)cc1 (stereo not given),3% (inactive)
7,O=C(CN1CCOCC1)Nc1cccc(C(=O)Nc2cccc(C(F)(F)F)c2)c1,2% (inactive)
8,O=C(Cc1cccs1)Nc1ccccc1NC(=O)Cc1cccs1,0% (inactive)
9,CCN(C(=O)CN1CCN(c2ccccc2OC)CC1)c1c(N)n(Cc2ccccc2)c(=O)[nH]c1=O,0% (inactive)
10,CCn1c(=N)n(CC(O)c2ccco2)c2ccccc21 (stereo not given),0% (inactive)
11,Cc1nc2cc(Cl)ccc2n1CCO,2% (inactive)
12,CCOC(=O)c1cccc(NC(=O)Cn2cnc3c2c(=O)n(C)c(=O)n3C)c1,4% (inactive)
13,COc1ccc(OC)c(CNC(=O)CCN2C(=O)COc3ccccc32)c1,5% (inactive)
14,CCOC(=O)c1c(NCc2ccc3c(c2)OCO3)c2ccccc2[nH]c1=O,0% (inactive)
15,O=C(Cn1c(=O)[nH]n(-c2ccccc2)c1=O)N1CCCc2ccccc21,0% (inactive)
16,Cc1nccn1CCCN1C(=O)OC2(CCCCC2)C1(C)O (stereo not given),0% (inactive)
17,O=C(c1cnc2n(c1=O)CCS2)N(C1CCCCC1)C1CCCCC1,0% (inactive)
18,CCOC(=O)Nc1c(O)ccc2oc(C)c(-c3ccccc3)c12,0% (inactive)
19,Nn1c(SCC(=O)Nc2ccc(Oc3ccccc3)cc2)nnc1C1CC1,7% (inactive)
20,CC(C)C(=O)Nc1ccc(C(=O)NCc2cccnc2)cc1,0% (inactive)

row,Structure (SMILES),inhibition
1,O=C(CSc1nc2c(c(=O)n1-c1ccc(F)cc1)SCC2)NCC1CCCO1 (stereo not given),6% (inactive)
2,O=C(O)CSc1ccc2ccccc2n1,5% (inactive)
3,CCOc1cc2[nH]c(=O)n(CCC(=O)NCCc3ccc(OC)c(OC)c3)c(=O)c2cc1OCC,1% (inactive)
4,CCOC(=O)C1=C(C)NC(C)=C(C(=O)OCC)C1c1cc(N)ccc1OC(F)F,0% (inactive)
5,CCn1c(C(=O)N2CCCC(C(=O)NCCCc3ccccc3)C2)cc2sccc21 (stereo not given),0% (inactive)
6,CC(=O)N1C(=O)c2cccc3cccc(c23)C(=O)N1C(C)=O,0% (inactive)
7,Cc1cccc(C)c1NC(=O)COC(=O)c1nonc1N,0% (inactive)
8,CNC(=O)c1ccsc1NC(=O)c1ccccc1,4% (inactive)
9,COc1ccc(C(NC(=O)C(C)(C)C)NC(=O)C(C)(C)C)cc1,0% (inactive)
10,CC(=O)Nc1ccc(Oc2cc(C#N)c(C#N)cc2N2CCCCCC2)cc1,0% (inactive)
11,CCCC(CCC)C(=O)NCCN1CCOCC1,0% (inactive)
12,O=C(Nc1ccc2c(c1)C(=O)N(C1CCCCC1)C2=O)C1CCCO1 (stereo not given),6% (inactive)
13,O=C(NCc1cccnc1)c1ccc(=O)oc1,3% (inactive)
14,Cc1nnc(C)n1/N=C/c1cccc(Oc2ccccc2)c1,1% (inactive)
15,COc1ccc(C(=O)Nc2ccc(S(=O)(=O)Nc3onc(C)c3C)cc2)cc1,1% (inactive)
16,CCOc1ccccc1NC(=O)CN(C)S(=O)(=O)c1cccc2nsnc12,11% (inactive)
17,COc1cccc(C=Nc2ccc3c(c2)OCCO3)c1O,3% (inactive)
18,COc1ccc(N2C(=O)C3C4C=CC(C4)C3C2=O)nn1 (stereo not given),8% (inactive)
19,O=C(Nc1cccc(NC(=O)c2cccnc2)c1)c1cccnc1,1% (inactive)
20,Cc1cnc(C(=O)OCC(=O)Nc2ccc(Cl)cc2Cl)cn1,8% (inactive)
